In PubChem BioAssay (NCATS):
Unmarked numbers belong to inactive results. Results filed as inconclusive are left out. Activity calls are given as the source filed them. Unless noted, calls follow the shape of the dose curve; as a rule, active = well fitted curve in the direction sought with a large enough effect; inconclusive = small, poorly fitted or top-dose-only effect, or another doubt; inactive = no such curve, though single readings can be large; an effect the other way counts as inactive or inconclusive.

Assays:
[1] = biological target: Lysosomal acid glucosylceramidase (Homo sapiens) (UniProt P04062); assay: Glucocerebrosidase-p2 (AID 348; in the data active = potency below about 10 µM; also: potency is read from the fitted curve at half-maximal effect); settings: purified GBA, blue fluorogenic substrate, 40 min
Chain of Lysosomal acid glucosylceramidase (Homo sapiens) (P04062 whole entry, looked up): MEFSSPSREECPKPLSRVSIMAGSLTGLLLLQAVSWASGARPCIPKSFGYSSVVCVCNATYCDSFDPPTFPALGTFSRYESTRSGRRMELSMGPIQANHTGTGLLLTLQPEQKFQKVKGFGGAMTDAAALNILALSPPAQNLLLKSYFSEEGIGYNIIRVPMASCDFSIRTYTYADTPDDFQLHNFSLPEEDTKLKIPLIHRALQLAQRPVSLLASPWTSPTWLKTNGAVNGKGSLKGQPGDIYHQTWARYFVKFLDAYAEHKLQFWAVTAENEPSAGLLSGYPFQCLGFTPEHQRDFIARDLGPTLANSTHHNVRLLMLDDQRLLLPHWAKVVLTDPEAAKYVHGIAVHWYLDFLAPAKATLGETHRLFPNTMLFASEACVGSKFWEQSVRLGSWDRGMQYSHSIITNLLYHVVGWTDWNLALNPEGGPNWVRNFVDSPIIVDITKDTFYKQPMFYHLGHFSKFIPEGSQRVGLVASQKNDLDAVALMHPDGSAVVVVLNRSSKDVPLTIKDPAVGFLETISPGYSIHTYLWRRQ
Outline: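 Normal human glucocerebrosidase (0.2 nM) with blue fluorogenic substrate (80 uM final) in citrate/phosphate pH 5.9 with 10mM sodium taurocholate, 0.01% tween-20; 40 min RT, NaOH/glycine stop; fluorescence Ex 365/Em 440; AC50 from a titration from 0.6 nM upwards.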

[2] = AP1 Signaling Pathway (AID 357; active = well fitted curve in either direction with a large enough effect, not every such curve was filed as active; also: % is scaled to controls: 0 for no effect and ±100 for the full control effect); settings: ME-180 AP-1-bla reporter, EGF-induced, beta-lactamase ratio, 5 h; at 7.69 µM (top of the series) unless noted
Outline: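 ME-180 cells with beta-lactamase reporter under AP-1 response element, stimulated with EC50 EGF; compounds tested in titration series, 5 h at 37 °C. CCF4 substrate added 2.5 h at room temperature; 460/530 nm emission ratio gave %activity and AC50.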

[3] = biological target: Cytochrome P450 1A2 (Homo sapiens) (UniProt P05177); assay: p450-cyp1a2 (AID 410; calls by dose curve; also: potency is read from the fitted curve at half-maximal effect); settings: recombinant CYP1A2, luciferin-ME demethylation, luminescence; series mostly up to 57 µM
Chain of Cytochrome P450 1A2 (Homo sapiens) (P05177 whole entry, looked up): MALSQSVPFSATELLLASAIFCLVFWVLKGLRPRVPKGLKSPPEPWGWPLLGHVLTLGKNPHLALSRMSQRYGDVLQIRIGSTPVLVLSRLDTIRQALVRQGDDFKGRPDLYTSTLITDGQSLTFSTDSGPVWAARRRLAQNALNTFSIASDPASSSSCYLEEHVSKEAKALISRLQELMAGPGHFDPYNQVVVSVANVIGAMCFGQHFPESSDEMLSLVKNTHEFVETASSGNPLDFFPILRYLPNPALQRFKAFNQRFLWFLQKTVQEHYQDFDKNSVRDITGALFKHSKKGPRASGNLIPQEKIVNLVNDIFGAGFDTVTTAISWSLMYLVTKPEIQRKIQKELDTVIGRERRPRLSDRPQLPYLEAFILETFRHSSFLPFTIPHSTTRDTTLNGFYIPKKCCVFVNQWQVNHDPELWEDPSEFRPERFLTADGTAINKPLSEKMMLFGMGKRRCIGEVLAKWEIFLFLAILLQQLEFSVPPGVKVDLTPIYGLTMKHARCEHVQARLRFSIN
Outline: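 20nM CYP1A2, 100uM Luciferin-ME (=Km), 100mM KPO4; cpd 10 min RT; +NADPH regen, 60 min RT; stop/detect 20 min; luminescence. Normalized to furafylline 57 uM = full inhibition.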

[4] = NFAT Signaling Pathway (AID 444; active = well fitted curve in either direction with a large enough effect, not every such curve was filed as active;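 also: carbachol stimulus at about its EC50 of 1 µM final; % is scaled to controls: 0 for no effect and ±100 for the full control effect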); settings: Jurkat NFAT-bla M1, carbachol, beta-lactamase ratio, 5 h; at 7.69 µM (top of the series) unless noted
Outline: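 Jurkat cells carrying an NFAT-driven β-lactamase reporter and co-transfected muscarinic M1 receptor were treated with compound plus carbachol (1 uM final, an EC50 level) for 5 h at 37 °C. CCF4 loading followed for 1 h at RT; 460/530 nm ratio gave %activity.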

[5] = Stat Signaling Pathway (AID 446; active = well fitted curve in either direction with a large enough effect, not every such curve was filed as active;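 also: ME-180 cervical cancer cells given 40 pM IL-6 alongside compound; SIE-controlled beta-lactamase reporter measured as 460/530 nm FRET emission ratio; % is scaled to controls: 0 for no effect and ±100 for the full control effect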); settings: ME-180 SIE beta-lactamase reporter, IL-6 stimulated, 5 h; at 7.69 µM (top of the series) unless noted
Outline: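 Emission at 460 and 530 nm (excitation 405 nm) reports SIE-controlled beta-lactamase in ME-180 cells. Cells received compound with 40 pM IL-6 for 5 hrs at 37 C; data scaled between 300 pM IL-6 and 125 nM JAK-inhibitor controls.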

[6] = biological target: Glucocorticoid receptor (Homo sapiens) (UniProt P04150); assay: GR-GFP Redistribution (AID 450;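 active = compounds whose dose series gives a full or clear partial fitted curve of increased nuclear translocation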; also: potency is read from the fitted curve at half-maximal effect); settings: U2OS GR-GFP nuclear translocation, laser cytometry, 2 h
Chain of Glucocorticoid receptor (Homo sapiens) (P04150 whole entry, looked up, the tested form may be a part): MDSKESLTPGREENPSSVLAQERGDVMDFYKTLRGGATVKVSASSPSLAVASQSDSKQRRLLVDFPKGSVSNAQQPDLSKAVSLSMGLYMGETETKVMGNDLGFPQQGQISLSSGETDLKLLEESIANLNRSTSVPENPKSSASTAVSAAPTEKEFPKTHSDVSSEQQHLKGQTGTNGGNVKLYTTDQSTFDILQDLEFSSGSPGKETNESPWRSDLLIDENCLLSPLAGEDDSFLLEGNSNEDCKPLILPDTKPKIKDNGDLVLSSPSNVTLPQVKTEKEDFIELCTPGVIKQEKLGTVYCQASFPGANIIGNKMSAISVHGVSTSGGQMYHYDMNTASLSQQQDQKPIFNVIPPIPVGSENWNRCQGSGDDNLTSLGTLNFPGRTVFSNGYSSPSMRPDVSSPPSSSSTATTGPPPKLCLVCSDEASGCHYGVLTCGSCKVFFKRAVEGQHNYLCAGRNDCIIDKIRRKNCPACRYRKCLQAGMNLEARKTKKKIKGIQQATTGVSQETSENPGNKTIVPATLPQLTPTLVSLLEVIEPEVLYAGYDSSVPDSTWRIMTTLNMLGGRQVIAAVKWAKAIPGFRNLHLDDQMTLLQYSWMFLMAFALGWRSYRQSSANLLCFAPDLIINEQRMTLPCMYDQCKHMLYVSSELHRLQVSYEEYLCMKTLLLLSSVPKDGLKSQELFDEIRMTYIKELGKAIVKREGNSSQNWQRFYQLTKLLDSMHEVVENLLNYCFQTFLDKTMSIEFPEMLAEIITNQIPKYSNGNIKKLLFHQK

[7] = biological target: Glucocorticoid receptor (Homo sapiens) (UniProt P04150); assay: GR-EFC Redistribution (AID 451; calls by dose curve; also: potency is read from the fitted curve at half-maximal effect); settings: CHO-K1 GR-EFC translocation, beta-gal luminescence, 2 h
Outline: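 CHO-K1 cells stably expressing nuclear-localized β-gal enzyme acceptor and GR fused C-terminally to the enzyme donor fragment; ligand-driven nuclear translocation restores β-gal by complementation. Compounds titrated up to 46 uM final, 2 h at 37 °C; luminescence read.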

[8] = biological target: Mitogen-activated protein kinase 10 (Mus musculus) (UniProt Q61831); assay: JNK3 AlphaScreen Assay (AID 530; active = well fitted curve in either direction with a large enough effect, not every such curve was filed as active;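 also: kinase came from lysate of stimulated human HepG2 cells; signal reports phosphorylation of biotinylated GST-cJun 1-79 at Ser73 with 10 µM ATP; % is scaled to controls: 0 for no effect and ±100 for the full control effect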); settings: JNK3 lysate, c-Jun phosphorylation; series mostly up to 57.1 µM
Outline: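 Biotinylated GST-cJun(1-79) served as substrate for JNK3 in HepG2 lysates stimulated with IL-1beta and TNF-alpha. ATP was 10 uM final, pH 7.6. Ser73 phosphorylation was quantified by AlphaScreen (680 nm excitation).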

[9] = biological target: 3',5'-cyclic-AMP phosphodiesterase 4B (Homo sapiens) (UniProt Q07343); assay: qHTS Assay for Inhibitors of PDE-IV (AID 607; active = well fitted activation curve with a large enough effect in the main read-out, with a control signal flat, not every such curve was filed as active; also: % of control where 0% means no effect); settings: HEK293 ACTOne CNG channel cells, membrane potential fluorescence; series mostly up to 22.9 µM
Chain of 3',5'-cyclic-AMP phosphodiesterase 4B (Homo sapiens) (Q07343 whole entry, looked up): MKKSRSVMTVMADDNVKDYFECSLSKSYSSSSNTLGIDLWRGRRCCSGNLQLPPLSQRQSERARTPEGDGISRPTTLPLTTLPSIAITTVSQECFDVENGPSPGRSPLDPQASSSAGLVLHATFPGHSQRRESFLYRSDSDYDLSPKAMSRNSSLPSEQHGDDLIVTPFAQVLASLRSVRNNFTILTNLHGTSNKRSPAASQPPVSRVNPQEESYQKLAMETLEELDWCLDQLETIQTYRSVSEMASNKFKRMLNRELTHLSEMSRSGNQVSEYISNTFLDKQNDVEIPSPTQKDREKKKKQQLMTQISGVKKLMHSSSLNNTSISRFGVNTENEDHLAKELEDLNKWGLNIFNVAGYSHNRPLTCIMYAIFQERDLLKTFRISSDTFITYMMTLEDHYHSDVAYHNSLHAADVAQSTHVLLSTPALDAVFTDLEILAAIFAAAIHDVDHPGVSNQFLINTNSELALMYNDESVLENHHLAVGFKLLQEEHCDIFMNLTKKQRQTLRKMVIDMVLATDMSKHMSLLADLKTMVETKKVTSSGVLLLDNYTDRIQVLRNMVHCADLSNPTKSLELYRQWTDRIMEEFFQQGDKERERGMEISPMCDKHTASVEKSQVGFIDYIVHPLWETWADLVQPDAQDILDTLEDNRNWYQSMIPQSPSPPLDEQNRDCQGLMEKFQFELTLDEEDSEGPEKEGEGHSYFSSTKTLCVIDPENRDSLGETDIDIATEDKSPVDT
Outline: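 The readout is membrane depolarisation from a cAMP-sensing CNG channel, detected with a potential dye at ex 535/em 590. Cells were HEK293-derived (endogenous PDE-IV) at 1000 cells/well, titrated up to 22.9 uM final.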

[10] = biological target: Dual specificity protein kinase CLK4 (Homo sapiens) (UniProt Q9HAZ1); assay: qHTS Assay for Inhibitors of CDC-like Kinase 4 (Kinase-Glo Assay) (AID 1770); settings: recombinant Clk4, Kinase-Glo ATP depletion luminescence; series mostly up to 66.7 µM; also: nearly all actives have a fitted effect of over 65% in size; also: potency is read from the fitted curve at half-maximal effect
Chain of Dual specificity protein kinase CLK4 (Homo sapiens) (Q9HAZ1 whole entry, looked up): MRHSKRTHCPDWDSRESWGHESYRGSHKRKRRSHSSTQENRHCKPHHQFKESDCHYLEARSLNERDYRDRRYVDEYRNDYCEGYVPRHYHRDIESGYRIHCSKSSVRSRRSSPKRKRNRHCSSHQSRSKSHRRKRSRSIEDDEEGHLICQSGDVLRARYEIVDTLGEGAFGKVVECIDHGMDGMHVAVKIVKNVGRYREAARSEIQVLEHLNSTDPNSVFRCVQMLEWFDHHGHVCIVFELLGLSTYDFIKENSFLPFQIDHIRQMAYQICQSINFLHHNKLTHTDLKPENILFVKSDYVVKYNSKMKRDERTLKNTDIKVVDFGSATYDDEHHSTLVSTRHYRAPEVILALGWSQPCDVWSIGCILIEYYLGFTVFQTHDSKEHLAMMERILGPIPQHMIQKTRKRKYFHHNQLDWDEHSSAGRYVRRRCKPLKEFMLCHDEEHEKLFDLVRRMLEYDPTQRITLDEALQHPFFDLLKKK
Outline: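 Luminescent ATP-depletion read-out (Kinase-Glo) after 4.5 h room-temperature reaction of Clk4 (25 nM final) with RS peptide (100 uM) and ATP (1 uM), pH 7.5 Tris buffer with MgCl2 and DTT.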

[11] = biological target: Dual specificity protein kinase CLK4 (Homo sapiens) (UniProt Q9HAZ1); assay: qHTS Assay for Inhibitors of CDC-like Kinase 4 (ADP-FP Assay) (AID 1795); settings: Transcreener ADP fluorescence polarization; series mostly up to 50 µM;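 also: recombinant human CLK4 phosphorylating RS repeat peptide at 1 µM ATP; % is scaled to controls: 0 for no effect and ±100 for the full control effect; nearly all actives have a fitted effect of over 60% in size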
Outline: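 Kinase activity was measured as ADP production using Transcreener orange tracer (4 nM) and ADP antibody (1 ug/mL) fluorescence polarization, with ADP calculated from a calibration curve. The 1 h reaction contained 6.25 nM Clk4, 1 uM ATP and 100 uM RS peptide at pH 7.5 with Mg2+.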

[12] = biological target: Ubiquitin carboxyl-terminal hydrolase 1 (Homo sapiens) (UniProt O94782); assay: Inhibitors of USP1/UAF1: Pilot qHTS (AID 504865); settings: purified USP1/UAF1, Ub-rhodamine cleavage fluorescence; series mostly up to 54.9 µM;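 also: rhodamine fluorescence freed from ubiquitin-rhodamine substrate followed over time; top concentration of the series differs between compounds; % is scaled to controls: 0 for no effect and ±100 for the full control effect; nearly all actives have a fitted effect of over 35% in size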
Chain of Ubiquitin carboxyl-terminal hydrolase 1 (Homo sapiens) (O94782 whole entry, looked up): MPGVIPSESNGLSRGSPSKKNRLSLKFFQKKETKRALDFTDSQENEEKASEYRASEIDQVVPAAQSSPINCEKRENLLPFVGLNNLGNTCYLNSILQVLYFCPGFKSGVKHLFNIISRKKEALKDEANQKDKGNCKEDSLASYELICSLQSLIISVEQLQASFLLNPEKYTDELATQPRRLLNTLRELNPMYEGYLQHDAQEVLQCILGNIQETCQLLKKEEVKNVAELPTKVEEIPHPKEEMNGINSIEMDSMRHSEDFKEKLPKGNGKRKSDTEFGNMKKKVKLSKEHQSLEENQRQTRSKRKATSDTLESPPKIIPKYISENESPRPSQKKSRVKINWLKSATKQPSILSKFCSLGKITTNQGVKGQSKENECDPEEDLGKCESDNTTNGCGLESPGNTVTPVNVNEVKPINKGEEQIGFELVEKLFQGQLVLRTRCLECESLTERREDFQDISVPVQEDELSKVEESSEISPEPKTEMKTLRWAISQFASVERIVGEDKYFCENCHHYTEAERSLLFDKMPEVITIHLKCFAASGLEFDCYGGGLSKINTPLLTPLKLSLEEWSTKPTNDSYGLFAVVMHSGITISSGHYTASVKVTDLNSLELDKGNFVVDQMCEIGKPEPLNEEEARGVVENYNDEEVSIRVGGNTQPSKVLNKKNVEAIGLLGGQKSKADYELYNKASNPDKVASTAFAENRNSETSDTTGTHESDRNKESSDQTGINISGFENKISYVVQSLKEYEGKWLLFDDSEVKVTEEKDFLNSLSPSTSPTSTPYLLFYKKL
Outline: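 Deubiquitinase activity followed as kinetic rhodamine fluorescence release from 150 nM Ub-Rho. 1 nM USP1/UAF1 with compound, after 15 min room-temperature preincubation, in HEPES pH 7.8 buffer containing TCEP, EDTA, BSA and Tween-20.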

[13] = Primary qHTS for small molecule stabilizers of the endoplasmic reticulum resident proteome: Secreted ER Calcium Modulated Protein (SERCaMP) assay (AID 1508630); settings: SH-SY5Y GLuc-SERCaMP (Gaussia luciferase released on ER calcium loss) secretion, thapsigargin, luminescence; series mostly up to 38.4 µM; also: % is scaled to controls: 0 for no effect and ±100 for the full control effect
Outline: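 The SH-SY5Y reporter protocol was run at 3 concentrations up to 38.3 uM (primary) or 11 concentrations (follow-up): 16 h compound, 100 nM thapsigargin for 4 h, then extracellular luciferase luminescence.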

[14] = biological target: Dual specificity protein kinase CLK4 (Homo sapiens) (UniProt Q9HAZ1); assay: qHTS Assay for Inhibitors of CDC-like Kinase 4 (ADP-Glo Assay) (AID 1771); settings: recombinant CLK4, ADP-Glo luminescence; series mostly up to 80 µM; also: nearly all actives have a fitted effect of over 70% in size; also: potency is read from the fitted curve at half-maximal effect
Outline: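 25 nM Clk4, 100 uM RS peptide, 1 uM ATP (final); 2 mM MgCl2, 0.5 mM EGTA, 2.5 mM DTT, 0.01% Triton X-100; 1 hr RT. ADP-Glo readout: ATP depletion 45 min, conversion/luciferase 30 min, luminescence.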

[15] = biological target: Cytochrome P450 3A4 (Homo sapiens) (UniProt P08684); assay: qHTS Assay for Inhibitors and Substrates of Cytochrome P450 3A4 (AID 884); settings: recombinant CYP3A4, Luciferin-PPXE luminescence; series mostly up to 57.1 µM; also: potency is read from the fitted curve at half-maximal effect; nearly all actives have a fitted effect of over 50% in size
Chain of Cytochrome P450 3A4 (Homo sapiens) (P08684 whole entry, looked up): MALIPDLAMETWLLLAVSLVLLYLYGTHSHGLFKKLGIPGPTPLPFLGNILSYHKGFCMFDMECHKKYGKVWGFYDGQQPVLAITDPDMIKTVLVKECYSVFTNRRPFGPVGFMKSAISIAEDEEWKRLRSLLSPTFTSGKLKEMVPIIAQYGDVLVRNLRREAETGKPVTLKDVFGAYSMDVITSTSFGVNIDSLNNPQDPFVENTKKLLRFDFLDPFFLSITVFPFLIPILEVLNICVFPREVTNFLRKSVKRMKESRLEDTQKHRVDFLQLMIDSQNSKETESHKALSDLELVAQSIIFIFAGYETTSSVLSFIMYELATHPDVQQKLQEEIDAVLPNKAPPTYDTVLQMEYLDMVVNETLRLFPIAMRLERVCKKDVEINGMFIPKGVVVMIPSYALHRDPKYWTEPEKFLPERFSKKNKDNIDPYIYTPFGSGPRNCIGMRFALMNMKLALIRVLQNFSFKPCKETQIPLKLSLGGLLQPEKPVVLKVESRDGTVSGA
Outline: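 Luminescent readout of luciferin produced by CYP3A4 (20 nM) dealkylation of Luciferin-PPXE, 25 uM (its KM). NADPH-driven reaction ran 60 min at RT after 10 min compound preincubation; data scaled to 57 uM ketoconazole as 100% inhibition.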

[16] = biological target: Cytochrome P450 3A4 (Homo sapiens) (UniProt P08684); assay: qHTS Assay for Activators of Cytochrome P450 3A4 (AID 885); settings: recombinant CYP3A4, Luciferin-PPXE luminescence, 60 min; series mostly up to 57.1 µM; also: nearly all actives have a fitted effect of over 65% in size
Outline: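 Activators are scored by enhanced luminescence from CYP3A4 conversion of luciferin-PPXE (25uM, equal to KM) to luciferin, after 60 min at RT with an NADPH-regenerating system.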

[17] = biological target: Cytochrome P450 2C19 (Homo sapiens) (UniProt P33261); assay: qHTS Assay for Inhibitors and Substrates of Cytochrome P450 2C19 (AID 899); settings: recombinant CYP2C19, luciferin-H EGE luminescence; series mostly up to 57.1 µM; also: potency is read from the fitted curve at half-maximal effect; nearly all actives have a fitted effect of over 60% in size
Chain of Cytochrome P450 2C19 (Homo sapiens) (P33261 whole entry, looked up): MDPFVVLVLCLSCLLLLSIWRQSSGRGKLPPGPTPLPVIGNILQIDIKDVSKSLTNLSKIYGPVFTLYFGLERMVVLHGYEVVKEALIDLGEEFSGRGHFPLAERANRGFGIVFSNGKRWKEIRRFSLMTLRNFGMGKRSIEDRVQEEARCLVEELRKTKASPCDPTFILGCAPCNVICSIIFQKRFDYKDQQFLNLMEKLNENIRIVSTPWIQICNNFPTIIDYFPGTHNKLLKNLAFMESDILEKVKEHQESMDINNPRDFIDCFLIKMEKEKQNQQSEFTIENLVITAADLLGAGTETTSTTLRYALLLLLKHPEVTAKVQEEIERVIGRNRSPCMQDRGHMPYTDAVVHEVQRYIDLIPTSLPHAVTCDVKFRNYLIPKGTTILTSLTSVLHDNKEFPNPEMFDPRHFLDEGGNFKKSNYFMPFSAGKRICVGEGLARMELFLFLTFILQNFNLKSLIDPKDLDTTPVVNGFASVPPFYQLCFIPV
Outline: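 NADPH-dependent conversion of Luciferin-H EGE (10uM, at KM) by 5nM enzyme in 50mM KPO4, 60 min at 37C following 10 min compound preincubation. Stopped with luciferin detection buffer; luminescence read after 20 min.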

[18] = qHTS Assay for Identification of Small Molecule Agonists for Hypoxia Response Element Signaling Pathway (AID 914; active = well fitted activation curve with a large enough effect in the signal ratio, with a control signal flat, not every such curve was filed as active; the % refers to the signal ratio; also: % of control where 0% means no effect); settings: ME-180 HRE-bla reporter, beta-lactamase ratio, CoCl2, 17 h; activation: stronger effect = higher value
Outline: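 ME-180 cells carrying an HRE-driven beta-lactamase reporter were treated with compounds in a titration series plus an EC50 level of CoCl2 for 17 h at 37 degrees Celsius; CCF4 readout as the 460nm/530nm ratio gave AC50 values.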

Row | SMILES | Potency [1] [µM] | activity change, negative = inhibition [2] [%] | Potency [3] | activity change, negative = inhibition [4] | activity, negative = inhibition [5] [%] | Potency [6] [µM] | Potency [7] [µM] | Potency [8] | Potency [9] | Potency [10] | Potency [11] | Potency [12] | outcome [13] | Potency [14] | Potency [15] | Potency [16] | Potency [17] | activation [18] [%]
1 | COc1ccc(-c2nc3cnc(OC)nc3n(C)c2=O)cc1 | > 11.4 | 8.21 | 2.51 µM (active) | -0.516% | 15.6 | > 9.22 | > 46 | inactive | inactive | inactive | inactive | inactive | inactive | – | – | – | – | –
2 | O=c1cnc2cnc(Oc3cccc(Cl)c3)nc2n1CCc1ccccc1 | > 11.4 | – | – | – | -20.1 | > 9.22 | > 46 | inactive | inactive | 2.24 µM (active) | – | inactive | inactive | 3.55 µM (active) | – | – | – | –
3 | COc1ccc(CNc2ncncc2-c2ccc(C(=O)N(C)C)cc2)c(OC)c1 | – | -28.8 | 15.8 µM (active) | 18.9% | -21 | > 46 | > 46 | inactive | – | inactive | – | inactive | inactive | inactive | 0.501 µM (active) | inactive | – | –
4 | Cc1nc2cnc(Nc3ccccc3)nc2n(CCc2ccccc2)c1=O | > 11.4 | -7.04 | 2.51 µM (active) | -9.65% | -6.93 | > 9.22 | > 46 | inactive | inactive | inactive | inactive | inactive | inactive | – | – | inactive | – | –
5 | CC(=O)NCCNc1ncnc2ccc(-c3ccccc3Cl)cc12 | > 11.4 | – | – | -0.746% | -1.74 | > 46 | > 46 | inactive | – | 15.8 µM (active) | – | inactive | inactive | 15.8 µM (active) | – | inactive | – | –
6 | COc1ccccc1CNc1ncncc1-c1ccc(C(=O)N(C)C)cc1 | – | -10.9 | 12.6 µM (active) | 1.11% | 9.05 | > 46 | > 46 | inactive | inactive | 12.6 µM (active) | – | inactive | inactive | 14.1 µM (active) | 2.51 µM (active) | inactive | – | –
7 | O=c1c(CCc2ccccc2)nc2cnc(N3CCOCC3)nc2n1C1CC1 | > 11.4 | -19.2 | – | 4.06% | 3.71 | – | > 46 | inactive | – | inactive | – | inactive | inactive | inactive | – | – | – | –
8 | O=c1c(-c2ccccc2)nc2cnc(Nc3ccccc3)nc2n1C[C@H]1CCCO1 | > 11.4 | 1.69 | – | -14.2% | -4.27 | > 9.22 | > 46 | – | inactive | inactive | – | inactive | inactive | inactive | – | inactive | – | –
9 | COc1ccccc1CNc1ccnc(-c2ccccc2Cl)n1 | – | -21.9 | 5.01 µM (active) | -0.207% | -0.645 | > 46 | > 46 | inactive | inactive | inactive | – | – | inactive | inactive | – | inactive | 1.58 µM (active) | –
10 | Cn1cc(-c2nc3cnc(N4CCNCC4)nc3n(Cc3ccc(F)cc3)c2=O)c2ccccc21 | > 11.4 | – | 20 µM (active) | 68.4% [activator] (active) | – | > 9.22 | > 46 | – | inactive | inactive | – | – | inactive | inactive | – | inactive | 7.94 µM (active) | –
11 | CNc1ncnc2ccc(-c3ccccc3C#N)cc12 | – | 21.4 | 1 µM (active) | 23.3% | -1.74 | > 46 | > 46 | inactive | inactive | 6.31 µM (active) | – | inactive | inactive | 7.08 µM (active) | – | inactive | – | –
12 | CN1CCN(c2cc(-c3ccccc3Cl)ncn2)CC1 | > 11.4 | -6.42 | – | 3.06% | -1.39 | > 46 | > 46 | inactive | inactive | inactive | – | inactive | inactive | inactive | – | – | – | 18
